Drawing on PubChem BioAssay AID372 (MTDP, 2006), this text covers inhibition for 94 molecules.

The term inhibition denotes the relative decrease from the control value, in per cent.

The whole screen tested about 100,000 compounds, of which about 770 (0.77%) were called active. The full list was thinned out, with actives kept by preference. Values without a mark were called inactive. No stated cut-off is given here; in the data, active means inhibition above about 50%; inactive means the rest.

This assay deals with Gag-Pol polyprotein (Human immunodeficiency virus type 1 group M subtype B (isolate HXB2)) (UniProt P04585). Kind of assay: RNase H inhibition, HIV 1 Gag Pol polyprotein, FRET biochemical assay, screening (AID 372). To be noted: HIV-1 RT RNase H, FRET RNA/DNA substrate fluorescence; at 10 µM; stronger effect = higher value.
Consider `O=C1/C(=C/c2ccc(F)cc2)SC(=S)N1c1ccc(F)cc1`, for which the inhibition was 17%.

Consider `COc1ccc(N2C(=O)/C(=C/c3ccc(O)c(OC)c3)SC2=S)cc1`, for which the inhibition is 26%. Next, `Cc1ccc(OCC(=O)Nc2cc(C(F)(F)F)cc(C(F)(F)F)c2)cc1C`: 0%; `CCOc1ccc(C(=O)Nc2ccc3oc(-c4ccc(CC)cc4)nc3c2)cc1[N+](=O)[O-]`: 16%; `NC(N)=NS(=O)(=O)c1ccc(NC(=S)Nc2ccccc2)cc1`: 6%. Then `COc1ccc(C2/C(=C(/O)c3ccc(Cl)cc3)C(=O)C(=O)N2CCCC(=O)O)cc1` (centres undefined), with 4%; and `CCOc1ccc(-n2nc3cc(C)c(N)cc3n2)cc1`, with 24%. Next, `CCOc1ccc(-c2nc3cc(NC(=S)NC(=O)c4ccccc4C)ccc3o2)cc1`: 61% (active); `Cc1ccc(NC(=O)Cc2ccc(Br)cc2)cc1`: 14%; `COc1ccc(C)cc1NC(=O)C(=O)NCc1cccnc1`: 40%.

With `O=[N+]([O-])c1ccc(-c2nnc(-c3ccco3)o2)c(Cl)c1`, the inhibition is 8%.

As for `COC(=N)/C(C#N)=C/c1c(O)n(-c2c(Cl)cccc2Cl)c2ccccc12`, the inhibition was 1%. Consider `COc1cc2ccccc2cc1C(=O)Nc1ccc(C)c(NC(=O)c2cc3ccccc3cc2OC)c1`, for which the inhibition was 28%. In the case of `CCOc1ccccc1C(=O)Nc1cccc(OC)c1`, the inhibition is 11%. For the molecule `O=C(Nc1ccc2oc(-c3cccc(F)c3)nc2c1)c1sc2ccccc2c1Cl`, the inhibition was 52% (active). In the case of `CC(=O)Nc1nc2c(s1)C(=O)NCCC2`, the inhibition was 5%. `Cc1csc(N/N=C/c2c(F)cccc2Cl)n1`: the inhibition was 18%. Next, `COc1ccc(NC(=O)n2nc(C(F)(F)F)nc2N)cc1`: 0%. In the case of `O=C(NC(=S)Nc1ccc(O)c(-c2nc3ccccc3s2)c1)c1ccc(F)cc1`, the inhibition is 46%.

Regarding `Cc1ccc2cccc(OS(=O)(=O)c3ccc(Cl)cc3C)c2n1`, the inhibition was 43%.

As for `O=C(Cc1ccccc1)Nc1ccc2nn(-c3ccc(Cl)cc3)nc2c1`, the inhibition is 37%.

`Cc1ccc(Cl)cc1NC(=O)CN(CCc1ccccc1)S(=O)(=O)c1ccccc1`: the inhibition is 16%.

Turning to `O=C(Nc1ccc2oc(-c3ccc(F)cc3)nc2c1)c1ccc(Cl)c([N+](=O)[O-])c1`, the inhibition is 11%. Next, `O=C1NC(=S)S/C1=C\c1ccc(N2CCCC2)cc1`: 54% (active). `O=C(NC(=S)Nc1ccc(F)c([N+](=O)[O-])c1)c1cccc(Cl)c1`: the inhibition was 22%. As for `CCC(=O)N(Cc1ccco1)C1CC(=O)N(c2ccccc2)C1=O` (centres undefined), the inhibition is 0%. Next, `COc1ccc(Cl)cc1C(=O)Nc1ccc(Cl)c(-c2nc3ncccc3o2)c1`: 57% (active); `CCC(Oc1ccccc1)C(=O)Nc1cc(Cl)ccc1Cl` (centres undefined): 40%; `COc1ccc(-c2nc3cc(NC(=O)c4ccc(C)c([N+](=O)[O-])c4)ccc3o2)cc1`: 61% (active). Next, `CCOC(=O)c1ccc(NC(=S)NCCO)cc1`: 0%; `Cc1ccc(/C=N/NC(=O)Cc2ccc(Cl)cc2)o1`: 7%; `CCOC(=O)c1sc(NC(=O)Cn2nc([N+](=O)[O-])c([N+](=O)[O-])c2C)c(C(=O)OCC)c1C`: 6%. Then `O=C(N/N=C/c1ccccc1OC(=O)c1sc2ccccc2c1Cl)c1ccc([N+](=O)[O-])cc1`, with 6%. For `O=C1NC(=S)N(c2ccc(Br)cc2)C(=O)/C1=C/C=C/c1ccco1`, the inhibition is 16%. Next, `COc1ccc(C(=O)Nc2sc3c(c2C(N)=O)CCCCCC3)cc1OC`: 0%; `CC(=O)Nc1cc(C(N)=O)c(Cl)cc1Cl`: 1%. Next, `Cc1c(Cl)cccc1-c1ccc(C(=O)Nc2ccc(-c3nc4ccccc4o3)cc2)o1`: 54% (active); `O=C(COC(=O)c1cc(-c2ccccc2)nc2ccc(Cl)cc12)c1ccc([N+](=O)[O-])cc1`: 4%. Then `CC1CCN(C(=O)c2ccc(N(C)S(=O)(=O)c3ccccc3)cc2)CC1`, with 51% (active).

With `Fc1ccccc1COc1cccc(/C=N/Nc2ccccc2)c1`, the inhibition was 11%.

Take `O=C(N/N=C/c1ccc(OC(=O)c2ccc(Br)cc2)cc1)c1cccc([N+](=O)[O-])c1`: the inhibition is 50% (active).

Turning to `COc1ccccc1OCC(=O)N/N=C/c1ccc(C)cc1C`, the inhibition was 11%. Next, `COc1cc(C2C(C(=O)Nc3cccc(C)n3)=C(C)NC3=C2C(=O)CC(C)(C)C3)cc(OC)c1OC` (centres undefined): 7%. Then `COc1ccccc1C(=O)NC(=S)Nc1cc(-c2nc3ccccc3o2)ccc1C`, with 10%; and `O=C(CSc1nc2ccc(N3C(=O)c4ccccc4C3=O)cc2s1)Nc1ccc(Br)cc1`, with 28%; and `COc1cccc(OCCOc2ccc(Br)cc2/C=C2/SC(=S)NC2=O)c1`, with 55% (active).

Consider `CCOC(=O)c1ccc(NC(=O)Cc2ccccc2OC)cc1`, for which the inhibition was 8%. Next, `C=CCOc1ccc(-c2nc3sc4c(c3c(=O)[nH]2)CCCC4)cc1OC`: 30%. Next, `COc1ccc(/C=C/C(=O)Oc2ccc3c(c2)C(C)=CC(C)(C)N3)cc1`: 16%; `COc1cc(C(=O)NC(=S)Nc2cccc(-c3nc4ncccc4o3)c2C)cc(OC)c1OC`: 17%. Then `COc1ccc(N2C(=O)/C(=C\c3ccc([N+](=O)[O-])o3)C(=O)NC2=S)cc1`, with 43%.

Regarding `COc1ccc(C2CC(=O)C3=C(C2)NC(C)=C(C(=O)OCc2ccccc2)C3c2cc(OC)c(OC)c(OC)c2)cc1` (centres undefined), the inhibition is 10%. Then `O=C(Nc1ccc(I)cc1Cl)c1ccccc1Cl`, with 37%. Turning to `COc1ccc(S(=O)(=O)N(CCc2ccccc2)CC(=O)NCC2CCCO2)cc1` (centres undefined), the inhibition is 2%. As to `Cc1ccc2nc(-c3ccc(NC(=O)c4ccc5ccccc5c4)cc3)oc2c1`, the inhibition was 59% (active).

Take `Cc1cc([N+](=O)[O-])ccc1-c1ccc(/C=C2/C(=O)NC(=O)N(c3ccccc3)C2=O)o1`: the inhibition is 17%. Next, `CC(=O)Nc1ccc2oc(-c3ccc(Cl)cc3)nc2c1`: 9%; `O=c1c(-c2ccccc2Cl)coc2c(O)c(O)ccc12`: 55% (active).

Turning to `COc1ccc(C(=O)NC(=S)Nc2ccc3nn(-c4ccccc4)nc3c2)cc1[N+](=O)[O-]`, the inhibition is 56% (active). For `O=C(CSc1nc2ccccc2s1)Nc1ccc(F)c([N+](=O)[O-])c1`, the inhibition was 2%. Then `NC(=O)c1ccccc1NC(=O)c1cccc([N+](=O)[O-])c1`, with 7%; and `COc1ccc(S(=O)(=O)Nc2cccc(C(F)(F)F)c2)cc1`, with 0%. Turning to `Cc1ccc(S(=O)(=O)Nc2ccc(S(=O)(=O)N3CCOCC3)cc2)cc1[N+](=O)[O-]`, the inhibition is 0%.

As to `N#C/C(=C/c1cccc2ccccc12)c1ccc([N+](=O)[O-])cc1`, the inhibition was 36%. On to `CC(=O)N(C)c1ccc(NC(=O)/C=C/c2cccc3ccccc23)cc1`, for which the inhibition was 53% (active).

For `CSc1nnc2c(n1)[nH]c1c(C)cccc12`, the inhibition was 10%.

For `O=C(N/N=C/c1ccccc1[N+](=O)[O-])c1cc(O)cc(O)c1`, the inhibition was 3%. Regarding `COc1ccc(OC)c(C=Nc2ccc(I)cc2)c1`, the inhibition was 9%. Next, `COc1ccc(N2C(=O)/C(=C/c3ccc(-c4ccc([N+](=O)[O-])cc4Cl)o3)SC2=S)cc1`: 18%. Then `O=C(Nc1ccc(O)cc1)c1ccc(N2C(=O)c3cccc([N+](=O)[O-])c3C2=O)cc1`, with 3%; and `Cc1cc(OCC(=O)OC(C)C)c2c(-c3ccccc3)cc(=O)oc2c1`, with 20%. As for `O=[N+]([O-])c1ccc(C2Nc3ccc(I)cc3C3C=CCC32)cc1` (centres undefined), the inhibition is 25%. Next, `Cc1ccc(C(=O)NC(=S)Nc2ccc(-c3nc4cc(C)c(C)cc4o3)cc2)cc1`: 10%; `O=C1C2C3C=CC(CC3)C2C(=O)N1/N=C/c1ccccc1O` (centres undefined): 0%. Regarding `O=C(NC(=S)Nc1cc([N+](=O)[O-])ccc1Cl)c1ccccc1Br`, the inhibition was 18%. Then `O=C(Nc1cccc(-c2nc3cc(Cl)ccc3o2)c1)c1ccc2c(c1)OCCO2`, with 9%; and `CCOc1cccc(NC(=O)/C(C#N)=C\c2ccc(-c3cccc([N+](=O)[O-])c3)o2)c1`, with 10%; and `CCOc1cc(/C=C2\SC(=S)NC2=O)ccc1OCCOc1ccccc1Cl`, with 43%. Next, `CC1=C(C(=O)OCCc2ccccc2)C(c2ccc(Cl)c([N+](=O)[O-])c2)C2=C(CCCC2=O)N1` (centres undefined): 2%; `COc1ccc(CC(=O)Nc2ccc(Br)cc2C)cc1OC`: 50% (active); `COC(=O)C1=C(C)NC(=S)NC1c1cc(Br)ccc1OCc1ccccc1` (centres undefined): 11%. For the molecule `COc1ccc(C2C(C#N)=C(N)OC3=C2C(=O)CC(c2ccccc2)C3)cc1C` (centres undefined), the inhibition is 9%. Next, `O=C1NC(=Nc2cccc(Cl)c2Cl)S/C1=C\c1ccc(O)c(O)c1`: 89% (active); `O=C1NC(=S)S/C1=C\c1ccc(-c2ccc(Cl)c(C(=O)O)c2)o1`: 18%.

For `Cc1ccccc1NCC(=O)N/N=C\c1c(Br)cc(Br)c(O)c1Br`, the inhibition was 16%.

With `Cc1ccc(P(=O)(c2ccc(C)cc2)C(C)(C)O)cc1`, the inhibition was 0%.

Turning to `CCC1CCc2c(sc(NC(=O)CCC(=O)O)c2C#N)C1` (centres undefined), the inhibition was 2%.

In the case of `COC(=O)c1c(N)sc2c1CCc1ccccc1-2`, the inhibition was 9%. Then `CC1=C(C(=O)OC2CCCCC2)C(c2ccccc2[N+](=O)[O-])C2=C(CCCC2=O)N1` (centres undefined), with 10%; and `NNC(=O)COc1cccc2ccccc12`, with 1%. For the molecule `COc1ccc(-c2ccccc2)cc1NCc1c2ccccc2cc2ccccc12`, the inhibition is 2%. Next, `O=c1c2cc([N+](=O)[O-])ccc2[nH]c2c1[nH]c1ccccc12`: 33%. Then `COc1ccc(C(=O)N/C(=C\c2ccc(-c3cccc([N+](=O)[O-])c3)o2)C(=O)NCc2ccncc2)cc1`, with 0%; and `O=c1[nH]c(=S)n(-c2ccc(Br)cc2)c(O)c1/C=C1\C=Nc2ccccc21`, with 20%.
